Cytotoxicity data for 93 molecules are collected here from PubChem BioAssay AID430 (Sanford-Burnham Center for Chemical Genomics, 2006).

Among all 63,000 compounds or so, about 1,100 (1.7%) were called active. The list comes from a sample in which actives are over-represented; it also holds similar structures and randomly drawn compounds. Potency and affinity values are given separately. A number with no mark means an inactive call. Cut-off read from the data, not from the text of the source: active = cytotoxicity above about 50%; inactive = the rest.

This test in a line: HPDE-C7 pancreatic duct cell viability loss – fluorescence, HTS (AID 430).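 Note: cells exposed to compound for 48 hours before viability readout; 0% = vehicle and 100% = reference cytotoxic drug.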 The conditions noted are these: HPDE-C7 pancreatic duct cells viability, at 10 µM, active compounds read high.
As for `COc1ccc(-c2ccc(SCC(=O)NCc3ccco3)nn2)cc1`, the cytotoxicity is -13.7%.
For the molecule `CN(C)CCOc1nc(-c2ccccc2)nc2c1oc1ccccc12`, the cytotoxicity was 56.4% (active).
To `COc1ccc(C(C#N)N2CCCCCC2)cc1OC` (stereo not drawn) belongs 2.4%; to `C/C=C/c1ccc(OC)c(OC(C)=O)c1`, -5.1%; to `CCOC(=O)c1sc(NC(=O)c2ccco2)nc1C`, -1.4%.
The result for `CCCCNC(=O)NCC(=O)Nc1ccc(F)c(F)c1` reads -4%; that for `CCOC(=O)C1CCCN(c2c(NCC3CCCO3)c(=O)c2=O)C1` (stereo not drawn), -11.3%.
The result for `COc1ccc(CC(=O)NCc2ccccc2Cl)cc1S(=O)(=O)N1CCOCC1` reads 1.1%; that for `c1coc(-c2nnc(SCc3nc4ccccc4[nH]3)o2)c1`, 65.9% (active).
On to `O=C(O)c1ccccc1C(=O)N1CCN(c2cccc(Cl)c2)CC1`, for which the cytotoxicity is 6.7%.
Regarding `C=CCN1C(=O)C2(c3ccccc31)C1CCCC=C1C(C#N)=C(N)C2(C#N)C#N` (stereo not drawn), the cytotoxicity was -22.1%.
Turning to `C=CCNC(=O)CCCCC(=O)NCC=C`, the cytotoxicity is -16.1%.
For `Cn1c(NCCO)nc2c(c1=O)C1(CCCCC1)Cc1ccccc1-2`, the cytotoxicity was 8.3%.
Consider `O=C(Cc1cccs1)NCc1ccco1`, for which the cytotoxicity was 5.7%.
In the case of `C(=N\n1cnnc1)/c1cccc(OCCOc2ccccc2)c1`, the cytotoxicity is 2.1%.
In the case of `CCCCC(=O)c1c(O)c2ccccc2oc1=O`, the cytotoxicity is 9.3%.
`Cc1nc(Nc2ccc(F)cc2)[nH]c(=O)c1CCC(C)C`: the cytotoxicity was 62.1% (active).
The result for `c1ccc2oc(NC3=NCN(CC4CCCO4)CN3)nc2c1` (stereo not drawn) reads -19.3%.
With `O=C(NC(O)C(=O)c1cccs1)c1cccnc1` (stereo not drawn), the cytotoxicity is -20.3%.
Turning to `COc1ccccc1NC(=O)C1=C(C)NC(SCC(=O)c2ccc(C)cc2)=C(C#N)C1c1ccco1` (stereo not drawn), the cytotoxicity was 36.6%.
Consider `Cc1ccc(O)c(Sc2cc(C)ccc2O)c1`, for which the cytotoxicity was 52.6% (active).
In the case of `CCOC(=O)c1cccc(NC(=O)CSc2nnc(-c3ccncc3)n2CCCOC)c1`, the cytotoxicity was -11.4%.
In the case of `O=C(C1CC1)N1CCc2cc(Br)cc(S(=O)(=O)NCCN3CCOCC3)c21`, the cytotoxicity was -14.7%.
In the case of `O=C(Nc1cc(C(F)(F)F)ccc1Cl)C1CCN(c2nnc(-n3cccc3)s2)CC1`, the cytotoxicity is -14.7%.
As to `Cc1onc(-c2ccccc2Cl)c1C(=O)Oc1cc(N)n(S(=O)(=O)c2ccc(F)cc2)n1`, the cytotoxicity is 32.7%.
For the molecule `Cc1ccc(Nc2nc(N)nc(CN3CCN(c4ccccc4)CC3)n2)cc1Cl`, the cytotoxicity is 72.1% (active).
`O=C(Nc1cccc2ncccc12)c1cccnc1`: the cytotoxicity is -4.6%.
As for `COc1ccc(Cn2c(C)nc3oc4cc(OC)ccc4c(=O)c3c2=O)cc1`, the cytotoxicity is -21%.
In the case of `COC(=O)c1ccc2[nH]c(C)cc(=O)c2c1`, the cytotoxicity was -15.1%.
Regarding `CC1CCN(S(=O)(=O)c2ccc(NC(=O)c3cccs3)cc2)CC1`, the cytotoxicity is 19.6%.
For the molecule `Cc1cc(NC(=O)c2cnn3c(C(F)F)cc(-c4ccccc4)nc23)no1`, the cytotoxicity is -6.1%.
With `c1ccc(-c2cc(-c3nc(-c4cccnc4)no3)c3ccccc3n2)cc1`, the cytotoxicity is -11.7%.
As for `CC(=O)c1c(C)nc(-c2ccc3c(c2)OCO3)n1O`, the cytotoxicity was -6.2%.
`Cc1nc(NCc2ccco2)c(C#N)c2c1COC(C)(C)C2`: the cytotoxicity was -17.6%.
In the case of `CN(c1ccccc1)S(=O)(=O)c1ccc(C(=O)Nc2nnc(-c3ccc(F)cc3)o2)cc1`, the cytotoxicity was 58.9% (active).
The result for `CN(C)C(=O)N1CCC(C(=O)NCc2ccc(F)cc2)CC1` reads -10.1%.
Consider `Cc1ccc(S(=O)(=O)NCCCN2CCOCC2)cc1C`, for which the cytotoxicity was -25%.
The result for `CC1(C)CC(=O)C2=C(C1)NC(Nc1nc3ccccc3o1)=NC21CCCC1` reads -16.5%; that for `CN1CCN(S(=O)(=O)c2ccc3c4c(cccc24)C(=O)N3)CC1`, 5.6%.
As to `CS(=O)(=O)c1ccc2nc(NC(=O)c3cccs3)sc2c1`, the cytotoxicity is -8.3%.
On to `Cc1ccc2c(c1)c1ncnc(N3CCOCC3)c1n2C`, for which the cytotoxicity was -13.7%.
As to `COc1ccc(NC2=NC3(CCCCC3)N=C(N)N2)cc1`, the cytotoxicity is 4.1%.
With `COc1ccc(Cl)cc1N1CC(C(=O)Nc2nccs2)CC1=O` (stereo not drawn), the cytotoxicity was 2.4%.
In the case of `CCOCCCN1CC(C(=O)NCCc2ccccc2)CC1=O` (stereo not drawn), the cytotoxicity was -5.3%.
For `c1ccc(-c2ccc(-c3nc(-c4ccccn4)no3)cc2)cc1`, the cytotoxicity is -4.1%.
Turning to `O=C(O)c1ccc(CNC(=O)c2ccc(Br)o2)cc1`, the cytotoxicity was 0.5%.
To `CC(=O)N1CCc2cc(S(=O)(=O)NCCN3CCC(C)CC3)ccc21` belongs 2.7%; to `CCCCS(=O)CC(COCc1ccccc1)OC(=O)CSc1nc(C)cc(C)n1` (stereo not drawn), 8.8%.
With `CSc1nc(NCc2ccco2)c2c3c(sc2n1)CN(C)CC3`, the cytotoxicity was -21.3%.
As to `CCCS(=O)(=O)N1CCC(C(=O)N2CCC(Cc3ccccc3)CC2)CC1`, the cytotoxicity is 79.7% (active).
Consider `O=C(c1cc(S(=O)(=O)N2CCCCC2)c(Cl)cc1N1CCOCC1)N1CCOCC1`, for which the cytotoxicity is -5.8%.
As for `CN(C)CC(C(=O)c1ccccc1)c1ccccc1` (stereo not drawn), the cytotoxicity is 103% (active).
Consider `Cn1c(N)c(C(=O)CSc2nc3ccccc3n2-c2ccccc2)c(=O)n(C)c1=O`, for which the cytotoxicity is 106% (active).
Turning to `Cc1ccc(C(N)=S)c(C)c1`, the cytotoxicity is -27.6%.
For `CC1CCCN(c2nc3ccccc3nc2C(C#N)S(=O)(=O)c2ccccc2)C1` (stereo not drawn), the cytotoxicity is 52.3% (active).
Regarding `CC(C)Oc1ccc(NC(=O)Oc2ccccc2)cc1`, the cytotoxicity is 4.8%.
`CC1=C(C#N)c2nc(N)c(C#N)c(C)c2/C1=C\c1ccccc1`: the cytotoxicity was 107% (active).
For the molecule `COc1ccc(NC(=O)CSc2nnc(-c3ccccc3C)n2N)cc1OC`, the cytotoxicity was -3.3%.
Consider `c1ccc2c(c1)[nH]c1c(N3CCC4(CC3)OCCO4)ncnc12`, for which the cytotoxicity was -10.6%.
The result for `Cn1c(NCC(O)c2ccccc2)nc2c1c(=O)n(Cc1ccc(Cl)c(Cl)c1)c(=O)n2C` (stereo not drawn) reads 69% (active).
As to `CCOC(=O)CSC1=C(C#N)C(c2ccc(C)o2)CC(=O)N1` (stereo not drawn), the cytotoxicity is 68.5% (active).
For `COCCn1c(=N)c(C(=O)NCCc2ccccc2)cc2c(=O)n3cccc(C)c3nc21`, the cytotoxicity is -51.7%.
With `CCn1c(Cc2ccccc2)nnc1SCC(=O)Nc1nc2ccccc2s1`, the cytotoxicity is -5%.
On to `CC1(C)N=C(C(=O)c2ccccc2)N(O)C1(C)O` (stereo not drawn), for which the cytotoxicity is -11.9%.
Consider `COc1ccc2nc(Nc3nc(C)c(C(C)=O)s3)sc2c1`, for which the cytotoxicity is 18.2%.
Take `CCn1ncc(C2=NOC(C(=O)NCc3ccc(OC)cc3)C2)c1C` (stereo not drawn): the cytotoxicity is 21.2%.
Regarding `CCN(Cc1ccccc1)S(=O)(=O)c1ccc(C(=O)Nc2nnc(C3CC3)o2)cc1`, the cytotoxicity is 4.1%.
The result for `CCc1ccc2c(c1)C(C)=CC(C)(C)N2` reads 3.5%; that for `CCOC(=O)CSc1nnc([C@H](CC(C)C)NC(=O)OC(C)(C)C)o1`, 1.4%.
On to `CS(=O)(=O)Nc1ccccc1C(=O)Nc1cccc(Cl)c1`, for which the cytotoxicity is 5.3%.
With `CCCCCC1CCC(C(=O)O)CC1` (stereo not drawn), the cytotoxicity is -12.7%.
On to `CC1(C)Cc2c(C#N)c(N3CCOCC3)nc(Cc3ccccc3)c2CO1`, for which the cytotoxicity is 46.8%.
As for `CC(C)OC(=O)CC(=O)CSc1nc2c(cc1C#N)CCC2`, the cytotoxicity is 49.9%.
To `COC(=O)Cn1c2ccccc2c2nc(C)sc21` belongs 2.7%.
On to `CNCCOCC(O)CSc1ccccc1` (stereo not drawn), for which the cytotoxicity is 1.2%.
Turning to `COc1cc(C2CC(=O)c3c([nH]c(C(=O)OCCOC(C)C)c3C)C2)cc(OC)c1OC` (stereo not drawn), the cytotoxicity was 2.4%.
With `COc1cc(C(=O)NCCc2ccc(S(N)(=O)=O)cc2)cc(OC)c1OC`, the cytotoxicity is 3.4%.
Turning to `CC1(C)Cc2c(sc3nc(SCC(=O)NCc4ccco4)n(-c4ccccc4)c(=O)c23)CS1`, the cytotoxicity was 3.1%.
Take `O=C(CSc1nnc(-c2cccs2)o1)N1CCCc2ccccc21`: the cytotoxicity is -17.8%.
For the molecule `O=C1NC(c2cccs2)Nc2ccccc21` (stereo not drawn), the cytotoxicity was 5%.
To `COC(=O)C1=C(C)N(CC2CCCO2)C(=O)C1` (stereo not drawn) belongs 6%.
The result for `CC(=O)Nc1ccc(S(=O)(=O)N2CCN(c3cccc(C)c3C)CC2)cc1` reads 54.3% (active); that for `CC(NC(=O)c1cccs1)c1ccc2c(c1)OCO2` (stereo not drawn), -2.3%.
As to `c1ccc(-c2nc(-n3ccnc3)nc(-n3ccnc3)n2)cc1`, the cytotoxicity was 20.1%.
`COc1ccc(NC(=O)CSc2nnc(-c3ccccn3)n2N)cc1`: the cytotoxicity is -17.7%.
`Cc1c(-c2ccccc2)nc(N)c(C#N)c1-c1ccco1`: the cytotoxicity was -4.2%.
On to `Cc1cccc(NC(=O)c2cc3c(n(-c4ccccc4)c2=O)CCCC3=O)n1`, for which the cytotoxicity was 9.4%.
As for `Cn1c(=O)c(=O)n(C)c2cc(S(=O)(=O)N3CCN(c4cccc(C(F)(F)F)c4)CC3)ccc21`, the cytotoxicity is 71.5% (active).
As to `COc1ccc(C(=O)c2ccc(N(C)C)cc2)c(OC)c1`, the cytotoxicity was 68.7% (active).
Consider `COc1ccc(C2C3=C(Nc4ncnn42)c2ccccc2CC3)cc1OC` (stereo not drawn), for which the cytotoxicity was 32.9%.
For the molecule `O=C(c1cnn2c(C(F)(F)F)cc(-c3ccco3)nc12)N1CCCc2ccccc21`, the cytotoxicity is 4.7%.
Consider `COc1cccc(C(=O)Nc2ccc(C)cc2)c1`, for which the cytotoxicity is -1.9%.
To `Oc1ccc(CNc2ccccc2)c2cccnc12` belongs 34.7%.
